A short description of experiment [1]: qHTS to identify inhibitors of the type 1 interferon - major histocompatibility complex class I in skeletal muscle: primary screen against the NCATS LOPAC collection (AID 1347405).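 Further: lytic HiBiT luminescence reporting HLA-B protein level.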 Further: potency means the concentration at half of the fitted maximal effect. Particulars: iHSKM muscle cells, IFN-b-induced MHC-I HiBiT luminescence, 24 h; series mostly up to 45.9 µM. In short, it runs like this: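 Luminescence from HiBiT fused to endogenous HLA-B in CRISPR-engineered human myoblasts served as the read-out. Cells received 4.0 ng/ml IFN-beta plus compound (seven concentrations, 1:4.3 steps, highest 46 uM final) for 24 hrs before lytic detection.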

Experiment [2] can be described thus: qHTS for inhibitors of adenylyl cyclases using a fission yeast platform: a pilot screen against the NCATS LOPAC library (AID 1347410). The note with it: S. pombe CHP2027, fbp1-GFP fluorescence, 18 h, yeast expressing mammalian AC9 and human GNAS; series mostly up to 57.5 µM. In short, it runs like this:
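Read-out: fbp1-GFP fluorescence by laser scanning cytometry (488 nm laser), a gain of signal when AC/cAMP-PKA signalling is inhibited. Strain CHP2027 expressing AC9, GNAS and PDE4D2; compounds at up to 57 µM; 18 h, 30C.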

Experiment [3] can be described thus: Validation qHTS assay for inhibitors of Activation Induced Cytidine Deaminase (AID): UDG Counterscreen signal (AID 1347427). Further: potency means the concentration at half of the fitted maximal effect. The note with it: biochemical UDG counterscreen, fluorescence signal; series mostly up to 115 µM. An outline of the steps: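 Counterscreen read of UDG activity (2 U/mL, 4/3x) in the FRET deamination format with AID (1 uM, 4/3x), DJC20/DJC23 substrates (250 nM, 4x), 4 h at room temperature. NaOH stop, fluorescence at 560 ex/665 em.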

The target in experiment [4] is Single-stranded DNA cytosine deaminase (Homo sapiens) (UniProt Q9GZX7). Put plainly: Validation qHTS assay for inhibitors of Activation Induced Cytidine Deaminase (AID): AID signal (AID 1347429). The note with it: Recombinant AID, FRET ssDNA deamination with UDG, fluorescence; series mostly up to 115 µM. An outline of the steps: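 Fluorescence at 540 nm excitation and 590 nm emission reports ssDNA cytosine deamination by AID, with UDG in the same well. Compound-treated reactions ran 4 hr at room temperature with DJC20/DJC23 substrate, followed by 30 min NaOH treatment.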

Experiment [5] concerns the target Calcium and integrin-binding protein 1 (Homo sapiens) (UniProt Q99828). In words: Validation qHTS for Identification of Calcium Integrin Binding protein 1 (CIB1) Competitor (AID 1508618). The note with it: CIB1-GST / FITC-alphaIIb peptide fluorescence polarization; series mostly up to 114 µM. An outline of the steps: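 Displacement of FITC-alphaIIb peptide (100 nM) from CIB1-GST (1 uM) is monitored by polarization in quantitative HTS format; buffer carries 5 mM CaCl2 and 125 mM NaCl at pH 7.4, incubations are at room temperature.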

Experiment [6] is described as follows: Primary qHTS for inhibitors of La Crosse Virus (LACV) - induced cell death in SH-SY5Y cells (AID 1508616). Further: potency means the concentration at half of the fitted maximal effect. Particulars: SH-SY5Y LACV cytopathicity rescue, ATP luminescence, 6 d; series mostly up to 9.63 µM. An outline of the steps:
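Protection against LACV-induced cell death is scored in SH-SY5Y cells exposed to compounds and virus (0.01 MOI) for 6 days. Data normalized to virus-infected DMSO wells and virus-free DMSO wells.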

Inconclusive results are not listed. The source made the active and inactive calls. The call rests on the fitted dose curve; in most records, active means well fitted curve in the direction sought with a large enough effect; inconclusive means small, poorly fitted or top-dose-only effect, or another doubt; inactive means no such curve, though single readings can be large; an effect the other way counts as inactive or inconclusive.

Chain of Single-stranded DNA cytosine deaminase (Homo sapiens) (Q9GZX7 whole entry, looked up): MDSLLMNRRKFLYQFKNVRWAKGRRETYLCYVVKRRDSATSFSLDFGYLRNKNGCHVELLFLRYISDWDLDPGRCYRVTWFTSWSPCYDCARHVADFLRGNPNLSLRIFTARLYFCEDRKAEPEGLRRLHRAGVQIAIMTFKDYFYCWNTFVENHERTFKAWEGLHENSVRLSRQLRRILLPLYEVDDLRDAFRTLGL
Chain of Calcium and integrin-binding protein 1 (Homo sapiens) (Q99828 whole entry, looked up): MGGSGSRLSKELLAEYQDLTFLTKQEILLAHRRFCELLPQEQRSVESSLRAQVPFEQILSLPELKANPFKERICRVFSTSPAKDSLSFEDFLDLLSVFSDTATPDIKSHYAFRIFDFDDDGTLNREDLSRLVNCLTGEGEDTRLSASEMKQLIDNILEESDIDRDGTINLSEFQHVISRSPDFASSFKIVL

For `CN1[C@@H](CC(=O)c2ccccc2)CCC[C@H]1C[C@H](O)c1ccccc1`, the Potency result in experiment [1], in experiment [3] and in experiment [4] was “inactive” in each case. The call in experiment [2] and in experiment [5] was inactive.
Regarding `CCCCC#Cc1nc(NC)c2ncn([C@@H]3O[C@H](CO)[C@@H](O)[C@H]3O)c2n1`, the Potency entry in experiment [1], in experiment [3] and in experiment [4] was “inactive” throughout. For the same compound, the compound was classed as inactive in experiment [2] and in experiment [5].
With `COc1cccc(C(=O)NCCN2CCN(c3ccc(Cl)cc3)CC2)c1`, the Potency result in experiment [1], in experiment [3], in experiment [4] and in experiment [6] was “inactive” each time. Also, the result in experiment [2] and in experiment [5] was inactive.
On to `CSc1ccccc1N1CCN(CCCCCC(=O)NC2CCCc3ccccc32)CC1` (centres undefined), for which the Potency entry in experiment [1], in experiment [3], in experiment [4] and in experiment [6] was “inactive” throughout. Also, the compound was classed as inactive in experiment [2] and in experiment [5].
As for `CC1CN(S(=O)(=O)c2cccc3cnccc23)CCN1` (centres undefined), the Potency result in experiment [1], in experiment [3], in experiment [4] and in experiment [6] was “inactive” each time. Besides, the outcome in experiment [2] and in experiment [5] was inactive.
As to `Nc1nc(Cl)nc2c1ncn2[C@@H]1O[C@H](COP(=O)(O)OP(=O)(O)OP(=O)(O)O)[C@@H](O)[C@H]1O`, the Potency entry in experiment [1], in experiment [3] and in experiment [4] was “inactive” throughout. For the same compound, the compound was classed as inactive in experiment [2] and in experiment [5].
Take `CC1OC1P(=O)(O)O` (centres undefined): the Potency entry in experiment [1], in experiment [3] and in experiment [4] was “inactive” throughout. For the same compound, the compound was classed as inactive in experiment [2] and in experiment [5].
For `C[C@@H](CN1CCC(Cc2ccccc2)CC1)[C@@H](O)c1ccc(O)cc1`, the Potency entry in experiment [1], in experiment [3], in experiment [4] and in experiment [6] was “inactive” in each case. Also, the call in experiment [2] and in experiment [5] was inactive.
For `O=C(c1ccc(Cl)cc1)N1CCN(c2ccc([N+](=O)[O-])c3ncccc23)CC1`, the Potency entry in experiment [1], in experiment [3] and in experiment [4] was “inactive” each time. The compound was classed as inactive in experiment [2] and in experiment [5].
`NC(=S)c1ccc[n+]([C@@H]2O[C@@H](COP(=O)([O-])OP(=O)(O)OC[C@H]3O[C@@H](n4cnc5c(N)ncnc54)[C@H](OP(=O)(O)O)[C@@H]3O)C(O)C2O)c1` (some centres undefined): the Potency result in experiment [1], in experiment [3], in experiment [4] and in experiment [6] was “inactive” each time. Further, the call in experiment [2] and in experiment [5] was inactive.
With `Nc1ncnc2c1ncn2[C@@H]1O[C@H](COP(=O)(O)CP(=O)(O)OP(=O)(O)O)[C@@H](O)[C@H]1O`, the Potency entry in experiment [1], in experiment [3], in experiment [4] and in experiment [6] was “inactive” in each case. The outcome in experiment [2] and in experiment [5] was inactive.
For `CCCCCCCCCCCCCCCC(=O)OC(CC(=O)O)C[N+](C)(C)C` (centres undefined), the Potency entry in experiment [1], in experiment [3] and in experiment [4] was “inactive” each time. In addition, the outcome in experiment [2] and in experiment [5] was inactive.
`O=C(c1ccc(OCCCc2cnc[nH]2)cc1)C1CC1`: the Potency entry in experiment [1], in experiment [3], in experiment [4] and in experiment [6] was “inactive” in each case. The compound was called inactive in experiment [2] and in experiment [5].
In the case of `N=c1ccn2c(n1)O[C@H]1[C@H](O)[C@@H](CO)O[C@H]12`, the Potency entry in experiment [1], in experiment [3] and in experiment [4] was “inactive” in each case. The result in experiment [2] and in experiment [5] was inactive.
As to `C[N+]1(C)CCC(OC(=O)C(c2ccccc2)c2ccccc2)CC1`, the Potency result in experiment [1], in experiment [3], in experiment [4] and in experiment [6] was “inactive” in each case. The result in experiment [2] and in experiment [5] was inactive.
Take `COc1ccccc1CNCCCCCCNCCCCCCCCNCCCCCCNCc1ccccc1OC`: the Potency result in experiment [1], in experiment [3], in experiment [4] and in experiment [6] was “inactive” each time. The compound was called inactive in experiment [2] and in experiment [5].
For `COC(=O)c1c(C)[nH]c(C)c1C(=O)c1ccccc1Cc1ccccc1`, the Potency result in experiment [1], in experiment [3], in experiment [4] and in experiment [6] was “inactive” each time. The call in experiment [2] and in experiment [5] was inactive.
For the compound `O=C1/C(=C/c2ccsc2)CC/C1=C\c1cccs1`, the Potency entry in experiment [1], in experiment [3] and in experiment [4] was “inactive” each time. Further, the compound was classed as inactive in experiment [2] and in experiment [5].
With `CNc1ncnc2c1ncn2[C@@H]1O[C@H](CO)[C@@H](O)[C@H]1O`, the Potency result in experiment [1], in experiment [3] and in experiment [4] was “inactive” in each case. Moreover, the result in experiment [2] and in experiment [5] was inactive.
Regarding `Cc1ccc(S(=O)(=O)/C=C/C#N)cc1`, the figures for the Potency in experiment [1] and in experiment [6] were 12.6 µM (active) and 1.41 µM (active), respectively. Moreover, the call in experiment [2] and in experiment [5] was inactive. Further, the Potency result in experiment [3] and in experiment [4] was “inactive” in each case.
`NCC1OC(O[C@H]2[C@H](O)[C@@H](OC3C(O)C(N)CC(N)C3OC3OC(CO)C(O)C(O)C3N)O[C@@H]2CO)C(N)C(O)C1O` (some centres undefined): the Potency result in experiment [1], in experiment [3], in experiment [4] and in experiment [6] was “inactive” throughout. The call in experiment [2] and in experiment [5] was inactive.
Consider `S=c1[nH]c(-c2ccccc2)cn1-c1ccccc1`, for which the Potency entry in experiment [1] is “inactive”. In addition, the compound was called inactive in experiment [2] and in experiment [5].
As for `COc1cc(C(O)CO)ccc1OS(=O)(=O)O` (centres undefined), the Potency result in experiment [1], in experiment [3] and in experiment [4] was “inactive” each time. Also, the outcome in experiment [2] and in experiment [5] was inactive.
For the compound `Nc1nc2c(ncn2[C@@H]2O[C@H](CO)[C@@H](O)[C@@H]2O)c(=O)[nH]1`, the Potency entry in experiment [1] was “inactive”. Besides, the result in experiment [2] and in experiment [5] was inactive.
As for `CN[C@H](CC(C)C)C(=O)N[C@H]1C(=O)N[C@@H](CC(N)=O)C(=O)N[C@H]2C(=O)N[C@H]3C(=O)N[C@H](C(=O)N[C@H](C(=O)O)c4cc(O)cc(O)c4-c4cc3ccc4O)[C@H](O)c3ccc(c(Cl)c3)Oc3cc2cc(c3O[C@@H]2O[C@H](CO)[C@@H](O)[C@H](O)[C@H]2O[C@H]2C[C@](C)(N)[C@H](O)[C@H](C)O2)Oc2ccc(cc2Cl)[C@H]1O`, the Potency result in experiment [1] is “inactive”. Also, the compound was called inactive in experiment [2] and in experiment [5].
On to `CCNC(=O)[C@H]1O[C@@H](n2cnc3c(N)nc(NCCc4ccc(CCC(=O)O)cc4)nc32)[C@H](O)C1O` (some centres undefined), for which the Potency result in experiment [1] was “inactive”. Further, the compound was classed as inactive in experiment [2] and in experiment [5].
`COCCOc1cc2ncnc(Cl)c2cc1OCCOC`: in experiment [1], the Potency entry is “inactive”. The outcome in experiment [2] and in experiment [5] was inactive.
In the case of `O=C(CCc1ccncc1)NNC(=O)N1Cc2ccccc2Oc2ccc(Cl)cc21`, in experiment [1], the Potency result is “inactive”. For the same compound, the result in experiment [2] and in experiment [5] was inactive.
Regarding `COc1ccc2c(c1)CCC1C2CC[C@@]2(C)C1CC[C@@H]2NCCCCCCN1C(=O)CCC1=O` (some centres undefined), the Potency result in experiment [1], in experiment [3] and in experiment [4] was “inactive” each time. For the same compound, the compound was called inactive in experiment [2] and in experiment [5].
In the case of `N.N.N.N.N.N.N.N.N.N.N.N.N.N.O.O.[Ru+4].[Ru+5].[Ru+5]`, the Potency result in experiment [1] and in experiment [6] was “inactive” each time. Besides, the compound was called inactive in experiment [2]. In experiment [3], the Potency is 39.8 µM (active).
Consider `Cn1ncc(S(=O)(=O)Cc2ccccc2)c(Br)c1=O`, for which the Potency entry in experiment [1], in experiment [3] and in experiment [4] was “inactive” in each case. Further, the call in experiment [2] and in experiment [5] was inactive.
